From PubChem BioAssay
The list is not random: actives were taken first. Their share in the collection is about 3.8%.
CR mimetic SO – reduction of superoxide in aged yeast, primary screen, HTS; S. cerevisiae aged cells, superoxide DHE fluorescence; stronger effect = lower value; superoxide response (% of plate mean), % at 10 µM; 0.18% of 330,000 active; AID 2690, 2010;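 active means superoxide response under a set limit, about three screen SD below normal, cut at about 65% in these data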;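 further: yeast aged for seven days with compound at 30 °C before DHE staining; 100% = average MFI of all compound-treated wells on the plate with controls excluded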
FAS TE block – FAS thioesterase domain inhibitors, primary screen, biochemical, fluorescence intensity, uHTS; Fatty acid synthase (Homo sapiens), P49327; 0.67% of 360,000 active; inhibition, % at 15 µM; recombinant FAS-TE, OMFH fluorogenic substrate, fluorescence endpoint;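 active means compounds whose normalised, plate-corrected inhibition of enzyme fluorescence in the single-dose primary screen is 50% or more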;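 further: 0% = DMSO with enzyme and 100% = substrate without enzyme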
H9c2 protect – cardioprotection against H2O2-induced cell death, primary screen, uHTS, H9c2 cells, ATPLite luminescence; H9c2 cardiomyocytes, H2O2 injury protection, 2 h; protection from H2O2 cell death, % at 20 µM; 0.63% of 360,000 active; AID 588492, 2011;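 active means compounds giving at least 50% protection of heart cells from peroxide-induced death in the single-dose screen, raw or plate-pattern-corrected value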;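 further: 0% = DMSO wells with peroxide and 100% = DMSO wells without peroxide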
aDG glyco up – activators of alpha-DG glycosylation, primary screen, uHTS, Pro5-aDG cells, AlphaScreen; alpha-DG glycosylation AlphaScreen (IIH6); 0% Pro5, 100% B10-LARGE cell signal; activation, % at 10 µM; 0.22% of 360,000 active; AID 624168, 2012;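 active means activation of at least 8% versus controls, or a plate z-score of at least 8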;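 further: Pro5 are CHO cells carrying HIG-tagged alpha-DG that lacks glycosylation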
Mot1-301 SUMO – yeast Mot1-301 growth rescue at high temperature, primary screen, SUMOylation pathway inhibitor project, S. cerevisiae, ATP luminescence, 38.5C; S. cerevisiae Mot1-301 growth rescue; percent above DMSO median, 100 means doubled; growth rescue, % at 18.8 µM; 1% of 320,000 active; AID 2716, 2010;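 active means every valid replicate shows activation above 250% relative to neutral control wells; inactive means the rest, any valid replicate at or below 250%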;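 further: OY570 slx delta 5 strain wells were the positive control but not used for scaling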
MPTP inh – mitochondrial permeability transition pore inhibitors, primary screen, biochemical, isolated mouse mitochondria, absorbance | Ca2+ swelling absorbance, 30 min | inhibition, % at 10 µM | 1.4% of 360,000 active;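 active means inhibition of 50% or more, scaled per plate between neutral and stimulator controls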;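 further: 0% = DMSO wells given calcium and 100% = 1 mM EGTA wells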
Numbers without * were called inactive; i = inactive; / = not tested or not shown.

SMILES	CR mimetic SO	FAS TE block	H9c2 protect	aDG glyco up	Mot1-301 SUMO	MPTP inh
COc1cc(NC(=O)c2ccccc2)c(OC)cc1NC(=O)CN1CCN(c2ccccn2)CC1	89.7	7.8	50.5*	0.2	-3.7	-4.0
COc1ccccc1C(=O)Nc1nnc(CCc2ccccc2)s1	102.8	11.6	-1.8	-0.1	332.4*	-0.1
O=C(CSc1nc2ccccc2c(=O)[nH]1)c1cccs1	112.2	-6.3	33.2	0.5	-4.2	-0.7
CCO[C@@H]1OC(C(=O)NCc2ccccc2)=C[C@H](C(C)(C)C)[C@H]1CCCO	99.8	9.9	0.3	0.1	-3.1	-1.8
CC(C(=O)NC1CCCC1)N(C(=O)Cn1nnc(-c2ccc(F)cc2)n1)c1ccccc1F (configuration not stated)	109.2	5.9	64.0*	-0.2	68.4	-1.0
O=c1cc(-c2ccccc2)c2c(O)cc(O)cc2o1	108.2	-2.1	4.1	0.0	9.9	0.8
N#C/C(=C\c1ccc(O)c(O)c1)C(=O)Nc1cccc2ncccc12	87.8	2.0	55.0*	-0.3	-1.3	3.9
CCN1C(=O)[C@H]2[C@@H](c3ccc(-c4ccc(OC)cc4)cc3)N3CCCC[C@@]3(C(=O)OC)[C@H]2C1=O	104.1	38.8	-15.3	-0.3	787.8*	-1.5
O=C(NCC(=O)N(Cc1cccs1)C(C(=O)NC1CCCC1)c1ccco1)c1cccs1 (configuration not stated)	96.9	-1.0	59.3*	-0.1	-10.3	0.0
O=S(=O)(c1ccccc1)N1CCN(Cc2ccccc2)c2ccccc21	/	19.4	-12.2	-0.3	/	0.3
COc1ccccc1NS(=O)(=O)c1cc(NC(=O)CCc2nc3ccccc3c(=O)[nH]2)ccc1C	97.3	0.4	94.3*	-0.3	6.3	-0.6
CC(C)(C)c1ccc(C(=O)NCC2CCCN2S(=O)(=O)c2ccccc2)cc1 (configuration not stated)	103.4	37.3	-2.4	0.3	-14.3	1.5
Cc1ccnc(NC(=O)c2ccc(OCc3c(C)noc3C)cc2)c1	/	0.8	1.6	0.0	/	-1.4
C=CCn1c(SCC(=O)c2cccs2)nnc1-c1cccc(OC)c1	105.6	-2.0	7.2	0.0	-24.1	0.2
CC1(C(=O)NS(=O)(=O)c2ccc(C#N)cc2)CCN1C(=O)C1(c2ccccc2)CCCC1 (configuration not stated)	/	9.3	3.7	-0.3	/	-0.6
CCN1C(=O)[C@H]2[C@@H](c3ccc(C)cc3)N3C(=O)N(c4ccc(OC)cc4)C(=O)[C@@]3(Cc3ccccc3)[C@H]2C1=O	98.5	-4.9	5.1	0.2	-2.8	-0.2
O=C(NCc1nc(-c2ccc(C(F)(F)F)cc2)no1)c1cccs1	107.7	15.7	-6.3	0.0	-2.3	12.2
COCc1c(C(=O)OCC(=O)NCCc2ccc(S(N)(=O)=O)cc2)oc2ccccc12	64.8*	-6.6	-2.9	-0.1	22.0	0.7
O=c1[nH]c(CN2CCCC2)nc2sc3c(c12)CCC3	102.4	-5.6	55.8*	0.4	-5.2	-0.3
CCCCC(=O)NC(c1ccc(N(C)C)cc1)c1ccc2cccnc2c1O (configuration not stated)	90.0	5.8	30.6	-0.5	12.6	-0.5
O=C1C(Cl)=C(Nc2ccccc2)C(=O)c2ccccc21	88.0	-6.9	-13.7	-0.9	50.0	2.0
COc1ccc(C(=O)O/N=C(/c2ccccc2)c2ccncc2)cc1OC	95.4	-8.0	58.8*	0.3	-1.4	0.2
CCN(CC(=O)NC(C)C)Cc1nc2sc3c(c2c(=O)[nH]1)CCC3	109.2	-4.7	63.8*	0.4	0.7	0.8
OC(c1ccc(CN2CCCCC2)cc1)c1ncc(-c2ccccc2F)[nH]1 (configuration not stated)	/	-8.6	13.8	-0.1	/	0.5
Cc1ccc(CNC(=O)c2oc3ccc(S(=O)(=O)N4CCOCC4)cc3c2C)cc1	124.4	9.3	51.4*	-0.4	-4.1	0.2
SMILES	CR mimetic SO	FAS TE block	H9c2 protect	aDG glyco up	Mot1-301 SUMO	MPTP inh
CC(C)(C)OC(=O)NCCCCCNC(=O)c1[nH]cnc1C(=O)Nc1ccc(Cl)cc1	90.1	25.6	65.8*	1.8	-27.0	0.3
COc1cc(NC(=O)c2c(OC)cccc2OC)ccc1NC(=O)c1cc2ccccc2o1	108.1	15.3	54.0*	-0.2	135.4	-0.1
O=C(COC(=O)c1cc(S(=O)(=O)N2CCOCC2)ccc1O)Nc1cc(S(=O)(=O)N2CCCC2)ccc1Cl	96.3	-1.5	-0.9	-0.2	352.3*	3.5
Cc1ccc2nc3cc([N+](=O)[O-])cc([N+](=O)[O-])c3cc2c1	/	-79.4	-25.7	0.0	/	1.6
N/C(=N\N=C/c1ccc(F)cc1)N/N=C\c1ccc(F)cc1	93.6	-22.6	-18.5	0.1	-28.6	3.9
O=C(NC(=S)Nc1ccc(S(=O)(=O)N2CCCCC2)cc1)c1cccs1	104.5	26.2	-5.8	0.2	333.5*	-16.8
Cc1ccccc1OCc1nc2ccccc2c(=O)n1/N=C/c1c[nH]c2ccccc12	109.4	19.2	4.9	-0.1	-10.4	1.6
Cc1cc(OCC(=O)NCC(C)C)cc(C)c1Br	95.7	-1.4	-5.0	0.0	2.0	-1.3
O=C(Nc1ccc(C(=O)O)cc1)/C(=C\c1ccc([N+](=O)[O-])cc1)NC(=O)c1ccco1	/	-4.4	-1.2	-0.3	/	-0.9
N#C/C(=C\c1ccc(N2CCOCC2)o1)c1nc2ccccc2[nH]1	110.3	-175.4	-20.2	-0.4	-8.4	1.4
O=C(Nc1ncccn1)c1ccc([N+](=O)[O-])cc1Cl	110.2	-3.3	-4.4	0.0	-9.4	-0.1
COc1cc(C(=O)N/N=C/c2ccc(OC(=O)c3cccc(C)c3)c(OC)c2)ccc1O	/	4.9	58.0*	0.2	-2.4	0.2
NS(=O)(=O)c1ccc(NC(=S)NC2CC2)cc1	93.8	-4.7	-12.1	0.1	691.4*	-0.2
CSCCC(NC(=O)c1ccc(Cl)cc1Cl)C(=O)NCC(c1cccs1)N(C)C (configuration not stated)	/	14.7	4.0	0.1	/	-0.1
COc1ccc2[nH]c(=O)c(CN(Cc3nnnn3Cc3ccccc3)CC3CCCO3)cc2c1 (configuration not stated)	125.9	-8.1	66.8*	-0.1	41.2	-0.1
COCc1[nH][nH]c(=O)c1C=Nc1ccc(Cl)cc1	106.1	-15.1	-0.6	-0.1	-4.8	-2.0
CC(OC(=O)Cc1n[nH]c(=O)c2ccccc12)C(=O)Nc1cccc([N+](=O)[O-])c1 (configuration not stated)	102.7	4.9	57.5*	0.5	-1.0	-1.0
COc1ccc2c(c1)C(=O)[C@@H](O)[C@H](c1ccc(OC)c(Br)c1)O2	94.5	9.3	51.6*	0.3	5.3	1.0
